# Results reported in PubChem BioAssay (NCI).
# The panel holds about 83,000 compounds, 20% with a hit somewhere; the sample as a whole holds those more often.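 Assay: single dose, 48 h. Readout: percent growth (0 = no net growth; negative = cell death). Active: <10.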 Unmarked numbers belong to inactive results. Active and inactive are the calls of the source.
# System: NCI-H460 lung
# Assay: NCI-60 one-dose screen, 48 h (100 = growth as untreated, 0 = no growth, -100 = all killed)
# Conditions: 10 µM unless noted
row,Structure (SMILES),growth
1,O=c1c2ccccc2n2cnc3ccc(Cl)c1c32,58.5%
2,CCN(CC)CC(O)COc1c(Br)c(Br)c(Br)c2c1OC(C)(C)C2 (stereo not given),27.7%
3,N#Cc1c(-c2ccccc2)cc(-c2ccccc2)n(CCCC(=O)Nc2ccccc2N)c1=O,33.5%
4,CC1OC(n2c3ccccc3c3c4c(c5c6ccccc6[nH]c5c32)C(=O)N(CCN2CCCC2)C4=O)CC(O)C1O (stereo not given),-61.3% (active)
5,CCOC(=O)NC(C)C,115%
6,COc1ccc2[nH]c(C(=O)N3CCN(C(=O)OCc4ccc5c(Cl)cc(Cl)c(O)c5n4)CC3)cc2c1,-58.9% (active)
7,O=C(/C=C/c1ccccc1)Nc1ncc(Cc2ccccc2Cl)s1,14.1%
8,COC12C=C/C(=C(/C(=O)OCc3ccncc3)C(=O)CCCCCCCCC3(OC)C=C/C(=C(/C(=O)OCc4ccncc4)C(=O)CCCCCCCC1)O3)O2,1.88% (active)
9,CC(C)=CC(=O)OCC(=O)O[C@@H]1C[C@]2(C(C)C)O[C@@]1(C)[C@@H]1CC[C@@H](C)[C@H]1[C@@H]2OC(=O)/C=C/c1ccccc1,93.5%
10,COc1ccc(Cc2cnc(NC(=O)c3cc(C)oc3C)s2)cc1,16.6%
11,NC(Cc1ccc(O)c([N+](=O)[O-])c1)C(=O)O (stereo not given),113%
12,CC(C)COc1nc2c(c(=O)n(C)c(=O)n2C)n1C,105%
13,CCc1ccccc1-n1c(-c2ccc(OC)cc2)cc(-c2ccc(OC)cc2)c(C#N)c1=O,85.5%
14,CCCCCOC(=O)c1c(C)[nH]c(/C=C2\N=C(c3ccc[nH]3)C=C2OC)c1C,4.97% (active)
15,CCCCCC(/C=N\NC(=S)N/N=C/C(=C/c1ccccc1)CCCCC)=C\c1ccccc1,57.8%
16,O=C(c1nn(-c2ccccc2)c2c1CC(NCc1ccc(F)cc1)CC2)N1CCCCC1 (stereo not given),117%
17,CCOC(=O)c1cc2c(n1Cc1cc(OC)c(OC)c(OC)c1)-c1nc(N)sc1CCC2,31.9%
18,COC(=O)CC[C@H](C)[C@H]1CC[C@H]2[C@@H]3CC[C@@H]4CC5(CC[C@]4(C)[C@H]3CC(=O)[C@]12C)Nc1ccccc1NC5=NC(C)(C)C (stereo not given in full),85.5%
19,CCN(CC)CCCCCNc1cc(OC(=O)c2ccc(Cl)cc2)cc2cccnc12,110%
20,CC1CCc2c(C(=O)Nc3ncc(Cc4cccc([N+](=O)[O-])c4)s3)csc2C1 (stereo not given),11.2%

row,Structure (SMILES),growth
1,COCCNC(=O)Nc1ccc2nc(-c3cccs3)c(-c3cccs3)nc2c1,88.7%
2,OCCn1cc(-c2nc(-c3c[nH]c4ncccc34)cs2)c2cc(F)ccc21,65.7%
3,N#Cc1ccc(O)c(C2=NCC(c3ccccc3)O2)c1 (stereo not given),19.9%
4,C#CCOC(=O)/C=C/c1cn(-c2ccccc2)nc1-c1ccc(OC)cc1,95.1%
5,CCCC/C(CC)=N\NS(=O)(=O)c1ccc([N+](=O)[O-])cc1,105%
6,Nc1n[nH]c2cccc(C#Cc3cccc(NC(=O)c4cc(F)cc(C(F)(F)F)c4)c3)c12,77.8%
7,O=C1/C(=C/c2ccccc2O)CC/C1=C\c1ccccc1O,68.9%
8,Cn1cc(-c2csc(-c3cn(C(=O)OC(C)(C)C)c4ccc(Br)cc34)n2)c2ccnc(Cl)c21,68.7%
9,O=C(Nc1cccc(-c2ccc(N3CCOCC3)nn2)c1)Nc1cccc(C(F)(F)F)c1,79.1%
10,COc1cc(-c2nccc3[nH]c(-c4ccc5cc[nH]c5c4)nc23)cc(OC)c1OC,2.58% (active)
11,C=CC[Se]C(=O)Cc1c(C)n(C(=O)c2ccc(Cl)cc2)c2ccc(OC)cc12,-6.72% (active)
12,Cc1cc(C(=O)O)c(C)n1-c1cccc(C(=O)O)c1,35.1%
13,COCCOc1cc2ncnc(N3CCN(c4cc(S(C)(=O)=O)c(C)cc4Cl)CC3)c2cc1OCCOC,102%
14,O=C(N(c1ccccc1)c1ccccc1)n1cc(I)c2nc(Cl)nc(Cl)c21,43.8%
15,C=CCn1c(SCC(=O)Nc2ccc(C(=O)/C=C/c3ccc(Cl)cc3)cc2)nnc1-c1ccc(Br)cc1,83.1%
16,C=CCN=c1sc2c(n1NC(=O)c1cc3ccc1CCc1ccc(cc1)CC3)C(=O)c1ccccc1C2=O,12.7%
17,Nc1c(C(=O)Nc2ccccc2F)sc2nc3c(cc12)CCCC3,12%
18,COc1ccc(/C=N\Nc2nc(SCCC(C)C)nc(-c3ccc(OC)cc3)c2C#N)cc1,13.9%
19,CC(C)=CCCC(C)c1ccc(C)c2c1OCN(CCCCCO)C2 (stereo not given),81.1%
20,CCCCCN1C(=O)/C(=c2\sc3n(c2=O)C2C(NN=3)N(CC)C(=O)N2CC)c2ccccc21 (stereo not given),-74.6% (active)

# System: HOP-92 NSCLC
# Assay: as above
# Conditions: 10 µM unless noted
row,Structure (SMILES),growth
1,O=c1c2ccccc2n2cnc3ccc(Cl)c1c32,102%
2,CCN(CC)CC(O)COc1c(Br)c(Br)c(Br)c2c1OC(C)(C)C2 (stereo not given),28.1%
3,N#Cc1c(-c2ccccc2)cc(-c2ccccc2)n(CCCC(=O)Nc2ccccc2N)c1=O,62.1%
4,CC1OC(n2c3ccccc3c3c4c(c5c6ccccc6[nH]c5c32)C(=O)N(CCN2CCCC2)C4=O)CC(O)C1O (stereo not given),86.6%
5,CCOC(=O)NC(C)C,79.6%
6,COc1ccc2[nH]c(C(=O)N3CCN(C(=O)OCc4ccc5c(Cl)cc(Cl)c(O)c5n4)CC3)cc2c1,-65.4% (active)
7,O=C(/C=C/c1ccccc1)Nc1ncc(Cc2ccccc2Cl)s1,65.1%
8,COC12C=C/C(=C(/C(=O)OCc3ccncc3)C(=O)CCCCCCCCC3(OC)C=C/C(=C(/C(=O)OCc4ccncc4)C(=O)CCCCCCCC1)O3)O2,-48.9% (active)
9,CC(C)=CC(=O)OCC(=O)O[C@@H]1C[C@]2(C(C)C)O[C@@]1(C)[C@@H]1CC[C@@H](C)[C@H]1[C@@H]2OC(=O)/C=C/c1ccccc1,61%
10,COc1ccc(Cc2cnc(NC(=O)c3cc(C)oc3C)s2)cc1,49.9%
11,NC(Cc1ccc(O)c([N+](=O)[O-])c1)C(=O)O (stereo not given),67.4%
12,CC(C)COc1nc2c(c(=O)n(C)c(=O)n2C)n1C,93.7%
13,CCc1ccccc1-n1c(-c2ccc(OC)cc2)cc(-c2ccc(OC)cc2)c(C#N)c1=O,5.54% (active)
14,CCCCCOC(=O)c1c(C)[nH]c(/C=C2\N=C(c3ccc[nH]3)C=C2OC)c1C,-20.5% (active)
15,CCCCCC(/C=N\NC(=S)N/N=C/C(=C/c1ccccc1)CCCCC)=C\c1ccccc1,15.8%
16,O=C(c1nn(-c2ccccc2)c2c1CC(NCc1ccc(F)cc1)CC2)N1CCCCC1 (stereo not given),92.5%
17,CCOC(=O)c1cc2c(n1Cc1cc(OC)c(OC)c(OC)c1)-c1nc(N)sc1CCC2,42%
18,COC(=O)CC[C@H](C)[C@H]1CC[C@H]2[C@@H]3CC[C@@H]4CC5(CC[C@]4(C)[C@H]3CC(=O)[C@]12C)Nc1ccccc1NC5=NC(C)(C)C (stereo not given in full),-2.12% (active)
19,CCN(CC)CCCCCNc1cc(OC(=O)c2ccc(Cl)cc2)cc2cccnc12,38.2%
20,CC1CCc2c(C(=O)Nc3ncc(Cc4cccc([N+](=O)[O-])c4)s3)csc2C1 (stereo not given),58.9%

row,Structure (SMILES),growth
1,COCCNC(=O)Nc1ccc2nc(-c3cccs3)c(-c3cccs3)nc2c1,80.8%
2,OCCn1cc(-c2nc(-c3c[nH]c4ncccc34)cs2)c2cc(F)ccc21,52.3%
3,N#Cc1ccc(O)c(C2=NCC(c3ccccc3)O2)c1 (stereo not given),60.6%
4,C#CCOC(=O)/C=C/c1cn(-c2ccccc2)nc1-c1ccc(OC)cc1,60.8%
5,CCCC/C(CC)=N\NS(=O)(=O)c1ccc([N+](=O)[O-])cc1,91.6%
6,Nc1n[nH]c2cccc(C#Cc3cccc(NC(=O)c4cc(F)cc(C(F)(F)F)c4)c3)c12,39.1%
7,O=C1/C(=C/c2ccccc2O)CC/C1=C\c1ccccc1O,20%
8,Cn1cc(-c2csc(-c3cn(C(=O)OC(C)(C)C)c4ccc(Br)cc34)n2)c2ccnc(Cl)c21,58.8%
9,O=C(Nc1cccc(-c2ccc(N3CCOCC3)nn2)c1)Nc1cccc(C(F)(F)F)c1,58.6%
10,COc1cc(-c2nccc3[nH]c(-c4ccc5cc[nH]c5c4)nc23)cc(OC)c1OC,-8.58% (active)
11,C=CC[Se]C(=O)Cc1c(C)n(C(=O)c2ccc(Cl)cc2)c2ccc(OC)cc12,-21.6% (active)
12,Cc1cc(C(=O)O)c(C)n1-c1cccc(C(=O)O)c1,90.5%
13,COCCOc1cc2ncnc(N3CCN(c4cc(S(C)(=O)=O)c(C)cc4Cl)CC3)c2cc1OCCOC,53.3%
14,O=C(N(c1ccccc1)c1ccccc1)n1cc(I)c2nc(Cl)nc(Cl)c21,71.8%
15,C=CCn1c(SCC(=O)Nc2ccc(C(=O)/C=C/c3ccc(Cl)cc3)cc2)nnc1-c1ccc(Br)cc1,87.2%
16,C=CCN=c1sc2c(n1NC(=O)c1cc3ccc1CCc1ccc(cc1)CC3)C(=O)c1ccccc1C2=O,21.5%
17,Nc1c(C(=O)Nc2ccccc2F)sc2nc3c(cc12)CCCC3,11.9%
18,COc1ccc(/C=N\Nc2nc(SCCC(C)C)nc(-c3ccc(OC)cc3)c2C#N)cc1,63.2%
19,CC(C)=CCCC(C)c1ccc(C)c2c1OCN(CCCCCO)C2 (stereo not given),27.7%
20,CCCCCN1C(=O)/C(=c2\sc3n(c2=O)C2C(NN=3)N(CC)C(=O)N2CC)c2ccccc21 (stereo not given),3.79% (active)
